# Source: PubChem BioAssay (NCATS)
# Inconclusive results are not listed. This is one part of the list. A call without a number means that no potency is given here. Active and inactive are the calls of the source. Calls come from the whole dose curve; as a rule, active = well fitted curve in the direction sought with a large enough effect; inconclusive = small, poorly fitted or top-dose-only effect, or another doubt; inactive = no such curve, though single readings can be large; an effect the other way counts as inactive or inconclusive.
# Legend:
# [1] = Cell Viability - LYMP2-016 (AID 984); conditions: LYMP2-016 lymphoblastoid cell viability, qHTS; series mostly up to 92.2 µM;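 note: cells exposed to compound for 24 hours at 37 °C; nearly all actives have a fitted effect of over 55% in size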
# How it was run: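 Cells were seeded at 2500 per well and rested 5 hr before a 24 hr compound exposure at 37 C. Viability was then gauged as cellular ATP by luciferase luminescence, with AC50 values fitted to the Hill equation.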
# [2] = Cell Viability - LYMP2-018 (AID 985); conditions: LYMP2-018 lymphoblastoid cells, viability (qHTS); series mostly up to 92.2 µM; note: nearly all actives have a fitted effect of over 50% in size
# How it was run: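 2500 cells/well; 5 hr 37 C; cmpd 24 hr 37 C, complete medium; CellTiter-Glo 30 min RT; luminescence. Tetraoctylammonium bromide positive control. AC50 via Hill fit.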
# [3] = Cell Viability - LYMP2-020 (AID 986); conditions: series mostly up to 92.2 µM; note: nearly all actives have a fitted effect of over 55% in size
# How it was run: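 qHTS, 2500 cells/well; 5 hr then 24 hr compound exposure, 37 C; CellTiter-Glo luminescence after 30 min RT; ATP decrease taken as cytotoxicity; AC50 via Hill equation; tetraoctylammonium bromide positive control.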
# [4] = Cell Viability - LYMP2-022 (AID 987); conditions: LYMP2-022 lymphoblastoid cell viability; series mostly up to 92.2 µM; note: nearly all actives have a fitted effect of over 55% in size
# How it was run: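 Luminescent ATP read-out (CellTiter-Glo, 30 min, RT) after 24 hr, 37 C compound exposure of 2500 human lymphoblastoid cells/well in complete medium. Cytotoxicity taken as concentration-dependent ATP loss; AC50 from standard Hill equation.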
# [5] = Cell Viability - LYMP2-024 (AID 988); conditions: LYMP2-024 lymphoblastoid cell viability; series mostly up to 92.2 µM; note: nearly all actives have a fitted effect of over 60% in size
# How it was run: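 ATP-based luminescence (CellTiter-Glo, 30 min RT) after 24 h compound exposure at 37 C of 2500 lymphoblastoid cells/well; decrease in ATP taken as cytotoxicity. qHTS concentration-response fitted to standard Hill equation for AC50.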
# [6] = Cell Viability - LYMP2-026 (AID 989); conditions: LYMP2-026 lymphoblastoid cell viability, qHTS; series mostly up to 92.2 µM; note: nearly all actives have a fitted effect of over 50% in size
# How it was run: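 qHTS cytotoxicity: 2500 cells/well, 5 hr 37 C, compound 24 hr 37 C, CellTiter-Glo 30 min RT, luminescence. Tetraoctylammonium bromide positive control. AC50 via standard Hill fit.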
# [7] = Cell Viability - LYMP1-002 - Assay at 24 hr (AID 993); conditions: LYMP1-002 lymphoblastoid cells viability; series mostly up to 92.2 µM
# How it was run: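 CellTiter-Glo luminescence (intracellular ATP) after 24 h compound exposure, 37 C, in LYMP1-002 human lymphoblastoid cells; decreased ATP taken as cytotoxicity. AC50 from standard Hill fit of concentration-response curves.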
# [8] = Cell Viability - LYMP1-002 - Assay at 40 hr (AID 994); conditions: LYMP1-002 lymphoblastoid cell viability; series mostly up to 92.2 µM; note: nearly all actives have a fitted effect of over 60% in size
# How it was run: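 qHTS cytotoxicity; 2500 cells/well, 5 hr 37 C settle, compound 40 hr 37 C. CellTiter-Glo, 30 min RT, luminescence (ATP). Concentration-response, Hill fit → AC50. Pos. ctrl tetraoctylammonium bromide.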
# [9] = biological target: Flap endonuclease 1 (Homo sapiens) (UniProt P39748); assay: qHTS Assay for the Inhibitors of FEN1: Confirmatory Assay for Cherry-picked Compounds (AID 720498); conditions: FEN1 flap cleavage, TAMRA/BHQ2 fluorogenic DNA substrate; note: potency is the fitted concentration of half-maximal effect; nearly all actives have a fitted effect of over 60% in size
# Chain of Flap endonuclease 1 (Homo sapiens) (P39748 whole entry, looked up): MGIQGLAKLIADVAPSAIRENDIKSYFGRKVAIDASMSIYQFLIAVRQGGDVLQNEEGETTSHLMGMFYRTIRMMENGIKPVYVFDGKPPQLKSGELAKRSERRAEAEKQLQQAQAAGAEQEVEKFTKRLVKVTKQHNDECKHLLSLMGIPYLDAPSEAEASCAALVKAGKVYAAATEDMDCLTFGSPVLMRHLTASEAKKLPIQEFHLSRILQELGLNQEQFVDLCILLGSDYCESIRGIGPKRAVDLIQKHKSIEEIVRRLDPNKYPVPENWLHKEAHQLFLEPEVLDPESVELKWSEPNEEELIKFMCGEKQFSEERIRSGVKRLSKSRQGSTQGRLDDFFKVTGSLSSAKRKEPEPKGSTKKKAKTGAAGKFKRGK
# How it was run: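 Human FEN1 (10 nM reagent) was preincubated with compounds for 15 min at room temperature, then 50 nM final double-flap DNA substrate (5'-TAMRA flap, BHQ-2 quencher strand) was added. Fluorescence (ex 525/em 598 nm) was read at 0 and 15 min.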
# [10] = qHTS for Inhibitors of the vitamin D receptor (VDR): Hit Validation using a Texas Red Assay (AID 602201); conditions: VDR coregulator binding, Texas Red fluorescence polarization; agonist-bound VDR ligand-binding domain; note: potency is the fitted concentration of half-maximal effect
# How it was run: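 Fluorescence polarization with 1.5 uM VDR-LBD, LG19078 and 7 nM Texas Red (final). After 2 hours at ambient temperature, read at Ex 595 nm/Em 615 nm.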
# [11] = biological target: Rap guanine nucleotide exchange factor 4 (Homo sapiens) (UniProt Q8WZA2); assay: Confirmatory qHTS for antagonist of cAMP-regulated guanine nucleotide exchange factor 4 (EPAC2) (AID 1645885); conditions: EPAC2 Rap1B-BODIPY-GDP exchange fluorescence, biochemical; series mostly up to 114 µM; note: potency is the fitted concentration of half-maximal effect; nearly all actives have a fitted effect of over 25% in size
# Chain of Rap guanine nucleotide exchange factor 4 (Homo sapiens) (Q8WZA2 whole entry, looked up): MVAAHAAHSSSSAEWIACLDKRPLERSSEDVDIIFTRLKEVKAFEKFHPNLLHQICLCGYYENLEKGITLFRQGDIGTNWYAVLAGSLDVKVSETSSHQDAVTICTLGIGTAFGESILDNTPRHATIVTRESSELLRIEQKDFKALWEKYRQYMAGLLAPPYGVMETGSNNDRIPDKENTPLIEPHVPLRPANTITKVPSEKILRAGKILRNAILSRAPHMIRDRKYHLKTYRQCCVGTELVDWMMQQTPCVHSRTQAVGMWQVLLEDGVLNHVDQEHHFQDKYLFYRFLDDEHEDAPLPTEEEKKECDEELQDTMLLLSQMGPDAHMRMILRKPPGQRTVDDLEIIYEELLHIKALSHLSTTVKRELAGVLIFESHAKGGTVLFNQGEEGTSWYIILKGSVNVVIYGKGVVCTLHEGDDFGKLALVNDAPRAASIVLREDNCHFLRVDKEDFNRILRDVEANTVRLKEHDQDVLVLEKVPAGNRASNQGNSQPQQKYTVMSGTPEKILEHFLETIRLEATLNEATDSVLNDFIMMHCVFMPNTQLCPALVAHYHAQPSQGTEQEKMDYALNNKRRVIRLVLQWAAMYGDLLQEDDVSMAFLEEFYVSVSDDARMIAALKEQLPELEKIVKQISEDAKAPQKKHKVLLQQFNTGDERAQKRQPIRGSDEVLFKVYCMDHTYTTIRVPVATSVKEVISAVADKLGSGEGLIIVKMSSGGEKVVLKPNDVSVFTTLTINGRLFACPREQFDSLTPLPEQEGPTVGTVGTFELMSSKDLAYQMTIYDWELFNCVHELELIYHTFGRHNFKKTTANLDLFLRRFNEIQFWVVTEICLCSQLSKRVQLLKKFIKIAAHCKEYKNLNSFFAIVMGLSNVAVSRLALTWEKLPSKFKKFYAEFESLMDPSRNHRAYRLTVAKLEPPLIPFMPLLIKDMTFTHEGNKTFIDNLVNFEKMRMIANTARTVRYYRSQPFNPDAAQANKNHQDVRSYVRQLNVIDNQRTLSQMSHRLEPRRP
# [12] = qHTS for Inhibitors of the vitamin D receptor (VDR): Hit Validation using a Cytotoxicity Assay (AID 602204); conditions: cytotoxicity counter-screen, cell viability; series mostly up to 48.3 µM; note: nearly all actives have a fitted effect of over 75% in size
# How it was run: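 First, 20,000 cells are dispensed per well. Next comes a 4 h incubation, then compound addition and an 18 h incubation. Finally, ATP-based luminescent reagent is added and plates are read after 30 min.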
smiles,measurement,setting,value
CN(C)CCOC(c1ccccc1)c1ccccc1 (tested in a mixture with another compound),outcome,[1],inactive
same,outcome,[2],inactive
same,outcome,[3],inactive
same,outcome,[4],inactive
same,outcome,[5],inactive
same,outcome,[6],inactive
same,outcome,[7],inactive
same,outcome,[8],inactive
CCC1CCCCN1CCCNC(=O)c1cc2c(Cl)nc3ccccc3c2s1 (configuration not stated),Potency,[9],33.8 µM (active)
CCOc1ccc(NC(=O)c2c(NC(=O)Cc3ccccc3)sc3c2CCC(C)C3)cc1 (configuration not stated),Potency,[10],3.55 µM (active)
CC(=O)OC1CCC23CC1(C)CCC2C(C)(C)CC3OC(C)=O (configuration not stated),Potency,[11],39.3 µM (active)
CCCCOc1ccc(CN2C(=O)C(=O)c3cc(Br)cc(C)c32)cc1OC,outcome,[12],inactive
